The panel holds about 83,000 compounds, 20% with a hit somewhere; the sample as a whole holds those more often.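 Cells were grown in 96-well plates and exposed to the test compound at a single concentration for 48 hours; results are reported as percent growth, with values below 10 considered active.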 Unmarked numbers belong to inactive results. Calls of active or inactive are those of the source.
These compounds were tested on UACC-62 melanoma (assay: NCI-60 one-dose screen, 48 h (100 = growth as untreated, 0 = no growth, -100 = all killed)). Conditions: 10 µM unless noted.

| SMILES | growth |
| --- | --- |
| CC1Cc2c(N(C)C)ncnc2N(C)c2ccc(O)cc21 (stereo not drawn) | 81.2% |
| O=S(=O)(NCCCNc1cc(-c2cn(-c3ccccc3)nc2-c2cccc(O)c2)ccn1)c1ccc(C(F)(F)F)cc1 | 27.4% |
| Cc1ccc(S(=O)(=O)N2CCC(C(=O)Nc3ccc(F)cc3F)CC2)cc1 | 86.4% |
| COc1ccc2c(c1)NC(=O)CN2c1nc(NC2CC2)nc2ccccc12 | 26.1% |
| C=C1C(=O)O[C@H]2[C@H]1CC/C(COC(=O)NCCc1cccc(OC)c1)=C\CC[C@@]1(C)O[C@@H]21 | 22.8% |
| COc1cc(-c2csc(NC(=O)c3cc(C(F)(F)F)cc(C(F)(F)F)c3)n2)cc(OC)c1OC | 3.9% (active) |
| Clc1nc(Cl)c2ncn(C/C=C/Cn3cnc4c(Cl)nc(Cl)nc43)c2n1 | 79.1% |
| Cc1ccc2c(c1)C(C)Cc1c(ncnc1-n1cnc3ccccc31)N2C (stereo not drawn) | 26% |
| CCN(CC)S(=O)(=O)c1ccc2[nH]c(=O)cc(C(=O)Nc3ccc(OC)cc3OC)c2c1 | 103% |
| COC(=O)CCCCCN=Cc1c(O)c(O)c(C(C)C)c2cc(C)c(-c3c(C)cc4c(C(C)C)c(O)c(O)c(C=NCCCCCC(=O)OC)c4c3O)c(O)c12 | 25% |
| CCC(=O)Oc1ccc2c(c1)CC[C@@H]1[C@@H]2CC[C@]2(C)C[C@H](OC(=O)CC)C[C@@H]12 | 49.1% |
| C=C1C(=O)O[C@H]2[C@H]1CC/C(COC(=O)NCc1cc(OC)cc(OC)c1)=C\CC[C@@]1(C)O[C@@H]21 | -44.9% (active) |
| O=C(Nc1ccc(I)cc1)c1cc([N+](=O)[O-])ccc1O | 0.385% (active) |
| O=C(CNC(=O)c1cccc2ccccc12)Nc1ccccc1Oc1ccccc1 | 21.3% |
| O=C(/C=C/CN1CCOCC1)Nc1cc2c(Nc3ccc(F)c(Cl)c3F)ncnc2cc1OCCOC(F)F | 65.7% |
| O=C(NCCc1c[nH]c2ccccc12)C1Cc2ccccc2CN1C(=O)c1ccco1 (stereo not drawn) | 93.4% |
| Nc1cc2c(cc1N)-c1cc(N)c(N)cc1C2 | 99.9% |
| COc1ccc(/C(=N\O)c2cc(OC)c(OC)c(OC)c2)c(OC)c1N | 30% |
| CCC(c1ccc(OC)cc1)C(CC)c1ccc(O)c(CN2CCCC2)c1 (stereo not drawn) | -74.1% (active) |
| CC(C)(C)c1cc(-c2nc3ccc(N4CCN(CCO)CC4)cc3[nH]2)cc(C(C)(C)C)c1O | 26.7% |
| OCc1c(-c2ccccc2)nc2sccn12 | 101% |
| O=C(OCCCCOC(=O)n1cnc2ccccc21)n1cnc2ccccc21 | 96.3% |
| OC1CC2c3ccccc3C1c1ccccc12 (stereo not drawn) | 103% |
